Source: PMC7862700, “An all-to-all approach to the identification of sequence-specific readers for epigenetic DNA modifications on cytosine”

Columns and labels:
Test in all cases: DAPPL (digital affinity profiling via proximity ligation, sequencing); 10 mM Tris-HCl pH 7.5, 50 mM NaCl, 1 mM DTT, 4% glycerol, room temperature, 30 min; GST-TFs on glutathione beads, 16-mer random dsDNA library, 0.1% formaldehyde crosslink after washing; high values mean tight binding
Conditions in all cases: protein: recombinant; tags: N-terminal GST; dsDNA, one strand shown
ELK1 = target: T1, ELK1 (Homo sapiens, UniProt P19419 1-428)
T1 sequence: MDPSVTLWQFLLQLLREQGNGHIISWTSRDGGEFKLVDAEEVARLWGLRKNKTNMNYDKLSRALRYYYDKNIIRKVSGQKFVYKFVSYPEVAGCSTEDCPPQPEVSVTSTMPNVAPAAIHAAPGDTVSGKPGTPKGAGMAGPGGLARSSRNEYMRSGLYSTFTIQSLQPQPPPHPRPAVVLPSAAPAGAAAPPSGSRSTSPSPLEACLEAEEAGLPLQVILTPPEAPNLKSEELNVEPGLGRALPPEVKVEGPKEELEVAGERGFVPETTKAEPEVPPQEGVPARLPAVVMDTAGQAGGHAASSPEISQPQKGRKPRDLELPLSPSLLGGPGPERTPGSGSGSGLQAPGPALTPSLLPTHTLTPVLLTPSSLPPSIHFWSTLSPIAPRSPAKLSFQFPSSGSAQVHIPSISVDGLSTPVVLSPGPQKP
In short: (§1)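 Yeast served to express human transcription factors as GST fusions, which were then captured on glutathione beads and labelled with DNA barcodes. Pooled with a tag-only sample, they were incubated with 200 nmole of a 16-mer random double-stranded DNA library for 30 min at room temperature in Tris/NaCl/DTT/glycerol buffer, washed, crosslinked with 0.1% formaldehyde, ligated by proximity, amplified by PCR and sequenced. Dividing each hexamer's read frequency for a factor by its frequency for the tag-only sample gives the binding signal.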

GABPA = target: T2, GABPA (Homo sapiens, UniProt Q06546 1-454)
T2 sequence: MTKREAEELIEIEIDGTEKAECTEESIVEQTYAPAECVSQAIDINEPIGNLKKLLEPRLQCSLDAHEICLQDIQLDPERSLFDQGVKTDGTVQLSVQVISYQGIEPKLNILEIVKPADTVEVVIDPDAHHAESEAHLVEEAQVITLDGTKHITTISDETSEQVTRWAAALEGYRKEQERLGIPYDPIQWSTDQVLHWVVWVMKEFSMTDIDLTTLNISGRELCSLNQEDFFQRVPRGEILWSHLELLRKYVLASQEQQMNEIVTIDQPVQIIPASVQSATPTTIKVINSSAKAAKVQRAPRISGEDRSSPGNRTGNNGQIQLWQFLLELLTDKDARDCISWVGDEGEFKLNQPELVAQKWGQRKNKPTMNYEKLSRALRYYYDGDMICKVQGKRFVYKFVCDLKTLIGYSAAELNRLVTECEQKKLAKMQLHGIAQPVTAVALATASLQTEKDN
In short: as §1

ERG = target: T3, ERG (Homo sapiens, UniProt P11308 1-479)
T3 sequence: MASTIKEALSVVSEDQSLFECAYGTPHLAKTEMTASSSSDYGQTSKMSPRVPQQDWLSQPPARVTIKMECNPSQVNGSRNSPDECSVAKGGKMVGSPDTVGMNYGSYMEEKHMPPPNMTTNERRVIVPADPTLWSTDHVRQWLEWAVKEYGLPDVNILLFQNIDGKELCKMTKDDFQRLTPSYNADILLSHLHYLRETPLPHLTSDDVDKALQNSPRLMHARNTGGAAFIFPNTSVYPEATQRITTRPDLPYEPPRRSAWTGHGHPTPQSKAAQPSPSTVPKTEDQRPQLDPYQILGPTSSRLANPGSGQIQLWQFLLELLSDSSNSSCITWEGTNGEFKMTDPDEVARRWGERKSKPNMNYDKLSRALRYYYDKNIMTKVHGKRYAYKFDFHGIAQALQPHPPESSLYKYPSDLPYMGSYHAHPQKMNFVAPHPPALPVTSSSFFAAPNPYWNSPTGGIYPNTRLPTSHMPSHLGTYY
In short: as §1

ELF1 = ELF1 (Homo sapiens, UniProt P32519 1-619)
In short: as §1

EHF = target: T4, EHF (Homo sapiens, UniProt Q9NZC4 1-300)
T4 sequence: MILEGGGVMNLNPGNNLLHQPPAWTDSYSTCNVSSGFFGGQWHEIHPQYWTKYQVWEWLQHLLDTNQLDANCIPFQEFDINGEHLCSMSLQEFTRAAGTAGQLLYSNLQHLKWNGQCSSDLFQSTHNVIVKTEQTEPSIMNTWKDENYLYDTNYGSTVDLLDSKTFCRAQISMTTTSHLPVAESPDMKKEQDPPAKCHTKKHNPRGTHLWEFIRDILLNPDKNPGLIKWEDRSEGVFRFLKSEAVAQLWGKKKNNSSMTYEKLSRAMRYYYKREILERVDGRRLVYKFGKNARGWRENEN
In short: as §1

SPI1 = SPI1 (Homo sapiens, UniProt P17947 1-270)
In short: as §1

SPIB = SPIB (Homo sapiens, UniProt Q01892 1-262)
In short: as §1

SPIC = target: T5, SPIC (Homo sapiens, UniProt Q8N5J4 1-248)
T5 sequence: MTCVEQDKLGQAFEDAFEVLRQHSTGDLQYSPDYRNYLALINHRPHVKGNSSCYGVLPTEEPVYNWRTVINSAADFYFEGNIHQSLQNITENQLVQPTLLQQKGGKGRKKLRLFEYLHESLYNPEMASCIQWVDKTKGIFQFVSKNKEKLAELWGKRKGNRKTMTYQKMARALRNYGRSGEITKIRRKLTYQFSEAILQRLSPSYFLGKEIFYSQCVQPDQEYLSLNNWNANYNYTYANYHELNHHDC
In short: as §1

ELF4 = ELF4 (Homo sapiens, UniProt Q99607 1-663)
In short: as §1

ELK4 = target: T6, ELK4 (Homo sapiens, UniProt P28324-2 1-405)
T6 sequence: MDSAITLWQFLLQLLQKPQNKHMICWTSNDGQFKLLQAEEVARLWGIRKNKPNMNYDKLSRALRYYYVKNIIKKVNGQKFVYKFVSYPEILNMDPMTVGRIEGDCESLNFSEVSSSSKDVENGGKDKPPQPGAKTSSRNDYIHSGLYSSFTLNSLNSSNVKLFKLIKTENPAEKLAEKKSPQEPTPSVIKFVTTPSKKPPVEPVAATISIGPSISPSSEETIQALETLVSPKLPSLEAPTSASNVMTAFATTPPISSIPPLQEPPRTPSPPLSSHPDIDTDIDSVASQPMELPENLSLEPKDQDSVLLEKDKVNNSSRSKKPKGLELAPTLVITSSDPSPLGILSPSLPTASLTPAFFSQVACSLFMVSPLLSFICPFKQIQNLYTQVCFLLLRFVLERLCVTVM
In short: as §1

ETV2 = target: T7, ETV2 (Homo sapiens, UniProt O00321 1-342)
T7 sequence: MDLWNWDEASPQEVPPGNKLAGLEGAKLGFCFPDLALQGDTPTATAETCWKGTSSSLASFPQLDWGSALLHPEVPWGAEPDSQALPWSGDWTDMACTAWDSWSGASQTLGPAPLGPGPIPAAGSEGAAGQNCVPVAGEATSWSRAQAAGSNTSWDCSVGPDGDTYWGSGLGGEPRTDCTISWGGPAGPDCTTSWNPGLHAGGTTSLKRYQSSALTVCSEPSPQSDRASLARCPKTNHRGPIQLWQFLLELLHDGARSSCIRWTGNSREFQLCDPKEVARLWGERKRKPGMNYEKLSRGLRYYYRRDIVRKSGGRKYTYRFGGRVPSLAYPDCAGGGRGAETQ
In short: as §1

ELF3 = target: T8, ELF3 (Homo sapiens, UniProt P78545 1-371)
T8 sequence: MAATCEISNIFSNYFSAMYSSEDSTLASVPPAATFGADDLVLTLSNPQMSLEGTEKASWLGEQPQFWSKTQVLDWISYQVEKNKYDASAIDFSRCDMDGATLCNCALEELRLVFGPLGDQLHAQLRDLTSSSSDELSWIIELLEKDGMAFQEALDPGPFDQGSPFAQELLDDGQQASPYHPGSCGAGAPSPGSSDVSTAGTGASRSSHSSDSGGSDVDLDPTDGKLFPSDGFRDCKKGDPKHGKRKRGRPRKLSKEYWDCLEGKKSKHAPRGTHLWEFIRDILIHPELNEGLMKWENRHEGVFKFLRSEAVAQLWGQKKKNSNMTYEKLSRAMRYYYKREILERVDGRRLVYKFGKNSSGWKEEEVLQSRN
In short: as §1

ETV3L = target: T9, ETV3L (Homo sapiens, UniProt Q6ZN32 1-361)
T9 sequence: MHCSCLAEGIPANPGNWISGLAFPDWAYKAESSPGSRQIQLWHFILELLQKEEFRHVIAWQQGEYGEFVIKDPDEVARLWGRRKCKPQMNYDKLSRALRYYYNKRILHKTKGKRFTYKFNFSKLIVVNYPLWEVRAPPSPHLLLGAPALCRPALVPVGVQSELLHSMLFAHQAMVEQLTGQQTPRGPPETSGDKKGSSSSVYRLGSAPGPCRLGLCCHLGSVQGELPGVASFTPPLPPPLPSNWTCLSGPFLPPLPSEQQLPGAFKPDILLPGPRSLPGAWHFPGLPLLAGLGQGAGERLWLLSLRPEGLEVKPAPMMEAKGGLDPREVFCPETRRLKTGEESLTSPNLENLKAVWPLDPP
In short: as §1

ETV7 = target: T10, ETV7 (Homo sapiens, UniProt Q9Y603 1-341)
T10 sequence: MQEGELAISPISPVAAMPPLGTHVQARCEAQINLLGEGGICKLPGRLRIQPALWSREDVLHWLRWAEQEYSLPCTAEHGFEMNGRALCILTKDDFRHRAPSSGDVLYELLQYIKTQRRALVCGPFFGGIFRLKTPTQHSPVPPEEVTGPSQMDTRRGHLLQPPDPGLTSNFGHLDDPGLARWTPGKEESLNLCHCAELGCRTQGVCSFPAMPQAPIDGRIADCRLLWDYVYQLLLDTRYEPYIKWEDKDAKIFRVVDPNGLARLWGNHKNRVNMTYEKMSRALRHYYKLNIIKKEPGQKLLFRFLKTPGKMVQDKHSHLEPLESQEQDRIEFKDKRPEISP
In short: as §1

ETV6 = ETV6 (Homo sapiens, UniProt P41212 1-452)
In short: as §1

ELF4, sequence (Q99607 whole entry): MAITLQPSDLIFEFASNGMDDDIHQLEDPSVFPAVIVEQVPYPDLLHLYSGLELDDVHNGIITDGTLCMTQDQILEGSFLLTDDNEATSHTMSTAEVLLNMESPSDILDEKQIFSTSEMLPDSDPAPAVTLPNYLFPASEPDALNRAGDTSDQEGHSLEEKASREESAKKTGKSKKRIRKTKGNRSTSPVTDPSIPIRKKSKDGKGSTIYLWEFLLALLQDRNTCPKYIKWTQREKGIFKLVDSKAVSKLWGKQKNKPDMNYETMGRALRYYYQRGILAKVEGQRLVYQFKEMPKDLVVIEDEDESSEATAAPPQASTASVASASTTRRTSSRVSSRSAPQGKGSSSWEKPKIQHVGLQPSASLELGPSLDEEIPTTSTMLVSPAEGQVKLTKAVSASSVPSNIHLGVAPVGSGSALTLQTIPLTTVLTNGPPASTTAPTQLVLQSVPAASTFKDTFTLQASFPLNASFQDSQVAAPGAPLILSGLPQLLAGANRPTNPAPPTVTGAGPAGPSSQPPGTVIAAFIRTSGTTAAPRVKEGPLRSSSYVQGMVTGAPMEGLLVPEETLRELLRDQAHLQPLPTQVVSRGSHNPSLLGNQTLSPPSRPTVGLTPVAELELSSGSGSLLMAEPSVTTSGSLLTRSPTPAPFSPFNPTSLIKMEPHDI
ELF1, sequence (P32519 whole entry): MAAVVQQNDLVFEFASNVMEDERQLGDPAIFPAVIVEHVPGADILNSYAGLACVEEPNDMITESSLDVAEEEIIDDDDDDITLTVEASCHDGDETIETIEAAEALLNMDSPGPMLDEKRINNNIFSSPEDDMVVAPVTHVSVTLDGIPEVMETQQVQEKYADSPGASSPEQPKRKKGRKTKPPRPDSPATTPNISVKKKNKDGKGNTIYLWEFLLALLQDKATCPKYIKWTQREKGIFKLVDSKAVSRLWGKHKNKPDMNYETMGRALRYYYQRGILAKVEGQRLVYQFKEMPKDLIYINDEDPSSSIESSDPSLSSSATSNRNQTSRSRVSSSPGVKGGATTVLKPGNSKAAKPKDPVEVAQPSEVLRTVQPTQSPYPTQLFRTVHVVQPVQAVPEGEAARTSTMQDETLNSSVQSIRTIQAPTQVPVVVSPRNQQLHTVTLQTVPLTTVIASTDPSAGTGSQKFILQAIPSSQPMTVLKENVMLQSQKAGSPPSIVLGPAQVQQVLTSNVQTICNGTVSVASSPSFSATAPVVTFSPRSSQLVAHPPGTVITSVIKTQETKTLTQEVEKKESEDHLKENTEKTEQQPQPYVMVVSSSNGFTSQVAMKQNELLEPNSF
ETV6, sequence (P41212 whole entry): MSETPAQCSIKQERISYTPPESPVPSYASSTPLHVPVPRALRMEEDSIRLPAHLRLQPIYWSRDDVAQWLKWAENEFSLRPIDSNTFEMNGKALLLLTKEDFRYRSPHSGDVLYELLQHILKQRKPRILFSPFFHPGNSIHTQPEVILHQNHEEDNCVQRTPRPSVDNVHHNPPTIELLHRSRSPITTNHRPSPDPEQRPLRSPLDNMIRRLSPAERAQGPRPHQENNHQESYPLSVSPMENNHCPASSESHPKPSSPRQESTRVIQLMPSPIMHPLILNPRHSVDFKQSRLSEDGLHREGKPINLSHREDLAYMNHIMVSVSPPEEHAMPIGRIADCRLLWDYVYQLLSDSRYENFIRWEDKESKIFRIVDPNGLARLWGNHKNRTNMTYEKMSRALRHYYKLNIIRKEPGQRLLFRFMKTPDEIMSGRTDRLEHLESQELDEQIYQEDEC
SPIB, sequence (Q01892 whole entry): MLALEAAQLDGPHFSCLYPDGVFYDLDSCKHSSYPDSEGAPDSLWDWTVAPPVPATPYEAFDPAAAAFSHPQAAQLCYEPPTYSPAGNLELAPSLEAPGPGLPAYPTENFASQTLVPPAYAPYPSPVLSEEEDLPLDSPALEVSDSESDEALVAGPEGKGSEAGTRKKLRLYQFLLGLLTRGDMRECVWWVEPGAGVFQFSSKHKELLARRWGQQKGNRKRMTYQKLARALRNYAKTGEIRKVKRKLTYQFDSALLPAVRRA

For GTACGA, the binding signal (ELK1) was 1.03 fold enrichment (6-mer frequency, TF over GST control), the binding signal (GABPA) was 1.14 fold enrichment (6-mer frequency, TF over GST control) and the binding signal (ERG) was 1.04 fold enrichment (6-mer frequency, TF over GST control). For the same sequence, the binding signal (ELF1) was 1.08 fold enrichment (6-mer frequency, TF over GST control), the binding signal (EHF) was 1.04 fold enrichment (6-mer frequency, TF over GST control) and the binding signal (SPI1) was 1.05 fold enrichment (6-mer frequency, TF over GST control). The binding signal (SPIB) was 1.05 fold enrichment (6-mer frequency, TF over GST control), the binding signal (SPIC) was 1.02 fold enrichment (6-mer frequency, TF over GST control) and the binding signal (ELF4) was 1.11 fold enrichment (6-mer frequency, TF over GST control). The binding signal (ELK4) was 1.04 fold enrichment (6-mer frequency, TF over GST control), the binding signal (ETV2) was 1.07 fold enrichment (6-mer frequency, TF over GST control) and the binding signal (ELF3) was 1.11 fold enrichment (6-mer frequency, TF over GST control). For the same sequence, the binding signal (ETV3L) was 1.09 fold enrichment (6-mer frequency, TF over GST control), the binding signal (ETV7) was 1.16 fold enrichment (6-mer frequency, TF over GST control) and the binding signal (ETV6) was 1.05 fold enrichment (6-mer frequency, TF over GST control).
